FMDV inh – blocks foot and mouth disease virus; FMDV antiviral cell-based qHTS; Potency, µM (highest dose often 57.9 µM), actives largely listed as inhibitors; 410,000 compounds, 1.2% hits; AID 1159524; calls by dose curve; tested in HEK293T cells; note: read-out not given here; nearly all actives have a fitted effect of over 45% in size
AMA1-RON2 inh – AMA1-RON2 (P. falciparum) interaction inhibition; AlphaScreen AMA1-biotinylated RON2 peptide binding; Potency, µM (highest dose often 58.2 µM), hits mostly inhibitors; 360,000 compounds, 0.2% hits; AID 720542; note: nearly all actives have a fitted effect of over 45% in size
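AMA1 (3D7) with his tag at 25 nM final met compounds first, then biotinylated RON2 peptide at 25 nM; detection used donor plus acceptor beads, 10 µg/mL apiece, read by AlphaScreen after 30 min at room temperature.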
AmpC detergent – AmpC beta-lactamase inhibition with detergent present; AmpC hydrolysis of nitrocefin, absorbance 480 nm, 0.01% Triton; P00811; 370,000 compounds, 0.041% hits; Potency, µM (highest dose often 114 µM), most hits filed as inhibitors; note: nearly all actives have a fitted effect of over 25% in size
Target sequence (P00811 whole entry, looked up): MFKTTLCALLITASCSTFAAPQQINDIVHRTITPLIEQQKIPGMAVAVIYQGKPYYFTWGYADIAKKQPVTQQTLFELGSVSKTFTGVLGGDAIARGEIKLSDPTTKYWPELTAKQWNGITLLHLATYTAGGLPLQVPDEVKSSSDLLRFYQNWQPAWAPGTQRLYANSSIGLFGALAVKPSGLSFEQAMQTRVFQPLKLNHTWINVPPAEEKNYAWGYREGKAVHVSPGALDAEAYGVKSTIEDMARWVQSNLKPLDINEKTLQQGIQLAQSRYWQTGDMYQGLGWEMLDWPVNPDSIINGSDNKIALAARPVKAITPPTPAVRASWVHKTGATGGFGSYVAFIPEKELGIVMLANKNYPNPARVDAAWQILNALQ
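AmpC (5.3 nM in the dispensed reagent) in 20 mM phosphate pH 7.0 with 0.01% (detergent screen) or 0.0001% Triton X-100 was preincubated with compounds for 15 min at room temperature. Nitrocefin was then added from an 800 uM solution, and hydrolysis was followed at 480 nm.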
AmpC no deterg – blocks E. coli AmpC beta-lactamase in detergent-free assay | P00811 | AmpC nitrocefin hydrolysis, absorbance 480 nm, 0.0001% Triton | Potency, µM (titrated, usually from 57.1 µM), hits mostly inhibitors | 330,000 compounds, 0.52% hits | AID 485341; note: nearly all actives have a fitted effect of over 20% in size
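AmpC (5.3 nM in the dispensed reagent) in 20 mM phosphate pH 7.0 with 0.01% (detergent screen) or 0.0001% Triton X-100 was preincubated with compounds for 15 min at room temperature. Nitrocefin was then added from an 800 uM solution, and hydrolysis was followed at 480 nm.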
Sm TGR block – inhibitors of Schistosoma mansoni thioredoxin glutathione reductase; Q962Y6; 360,000 compounds, 3% hits; purified TGR, DTNB reduction, TNB absorbance 405 nm; AID 485364; Potency, µM (titrated, usually from 114 µM), hits mostly inhibitors; note: nearly all actives have a fitted effect of over 60% in size
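First, TGR (20 nM dispensed) and NADPH were mixed with compound. Second, a 15 min room-temperature incubation followed. Third, further NADPH and then DTNB were added to start the reaction. Finally, TNB absorbance was monitored kinetically.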
Numbers stand for hits; n = inactive; u = inconclusive; x = no result shown; [ ] = dose if it differs, or a comment. The list is not random: actives were taken first. Their share in the collection is about 4.1%. Unless noted, calls come from the whole dose curve; as a rule, active = well fitted curve in the direction sought with a large enough effect; inconclusive = small, poorly fitted or top-dose-only effect, or another doubt; inactive = no such curve, though single readings can be large; an effect the other way counts as inactive or inconclusive.

SMILES | FMDV inh | AMA1-RON2 inh | AmpC detergent | AmpC no deterg | Sm TGR block
CCC(C)N1C(=O)/C(=C/c2ccc3c(c2)CCN3CCCCl)C(=O)NC1=S (centres undefined) | 32µM | n | n | n | u
NC(=O)[C@@H]1[C@@H]2C(=O)N(c3ccc(F)cc3)C(=O)[C@@H]2[C@H]2C=Cc3ccccc3N21 | n | n | n | n | 32µM
Cc1c(C(=O)OCc2nc3scc(-c4ccccc4)c3c(=O)[nH]2)cccc1[N+](=O)[O-] | 14µM | n | n | n | n
Cc1ccc(/C=N/N2CCN(Cc3ccc(C)cc3)CC2)cc1 | n | n | n | n | n
C=CCC[C@@H](Cc1ccc(F)cc1)C(=O)OC[C@@H](C)NC(=O)[C@@H](CC=C)CC(=O)N[C@H](CO)Cc1ccccc1 | 39.8µM | n | x | n | x
CN1CCN(c2ncc3nc(-c4cc(F)cc(F)c4)c(=O)n(CCc4ccccc4)c3n2)CC1 | n | x | x | x | x
COc1cc(-c2ccc(Cl)cn2)cc2c1OCCN(C(=O)c1ccccc1-n1cccn1)C2 | n | x | x | x | x
CCCCCCn1c2c(c(=N)c3c1CCC3)CCC2 | u | n | n | n | n
COc1ccc(/C=C\c2onc(C)c2S(=O)(=O)N2CCC(C(=O)Nc3ccccc3OC)CC2)cc1 | n | x | n | x | n
Cc1cc(C(=O)COC(=O)c2cc(O)c3ccccc3c2O)c(C)n1CC1CCCO1 (centres undefined) | n | n | n | n | 20µM
NS(=O)(=O)c1cccc(NC(=O)CSc2nc3ccc(Cl)cc3[nH]2)c1 | n | n | u | 18µM | n
Cc1ccc(CCNC(=O)CCc2cn(Cc3ccccc3C)c3ccccc23)cc1 | n | x | n | x | n
CCOC(=O)c1c(C)n(C)c2ccc(OCC(O)Cn3c(C)nc4ccccc43)cc12 (centres undefined) | 17.8µM | n | u | n | n
CC(C)(C)c1cc(CN2CCN(CCO)CC2)cc(C(C)(C)C)c1O | n | n | n | n | 2.5µM
Cc1ccc(S(=O)(=O)N2CCC(C(=O)Nc3ccccc3N3CCCCC3)CC2)cc1 | n | n | 31.6µM | n | n
O=[N+]([O-])c1ccccc1/C=N/N1CCN(Cc2ccccc2)CC1 | n | 28µM | n | n | n
COC(=O)C1=C(c2ccc(C(C)=O)cc2)C[C@@H]2CC[C@H]1N2C(=O)NC(C)C | n | n | n | n | 35µM
Cc1nn(-c2ccccc2)c2c1C(c1ccncc1)C(C#N)=C(N)O2 (centres undefined) | n | n | u | n | n
COc1cc(-n2nc(C)c3c2OC(N)=C(C#N)C3c2ccccc2)c(Cl)c(Br)c1O (centres undefined) | 22.4µM | n | n | n | n
Cc1cc(C)nc(SSc2nc(C)cc(C)n2)n1 | n | n | 79µM | u | n
O=C(N/N=C/c1ccc(Br)s1)c1c[nH]c2ccccc12 | n | n | n | 25µM | n
Cn1c(=O)c2nc(SCC(=O)Nc3ccc(Cl)c(Cl)c3)n(C)c2n(C)c1=O | n | x | n | x | n
COc1ccc(C2C(O)C(c3c[nH]c4ccccc34)=NN2C(=O)CCl)cc1 (centres undefined) | 18µM | n | n | n | 8.9µM
CCCC(=O)NC(C)c1nc2ccccc2[nH]1 (centres undefined) | n | n | n | n | n
CCN(C(=O)CSc1nc2ccccc2n1CC(=O)Nc1cccc(C#N)c1)c1ccccc1 | n | x | n | x | n
SMILES | FMDV inh | AMA1-RON2 inh | AmpC detergent | AmpC no deterg | Sm TGR block
O=C1OC(c2cccs2)=N/C1=C/c1ccc(-c2cccc(C(=O)O)c2)o1 | n | n | n | n | 22µM
COc1cc(=O)n2c(c1C(=O)N(C)Cc1nonc1C)CCN(Cc1ccc(C)cc1C)CC2 | n | x | x | x | x
O=C(OCc1ccco1)c1ccc(S(=O)(=O)N2CCCCC2)cc1 | n | n | n | n | 7.1µM
COc1ccc(NC(=O)c2cc(C3CCCCN3C(=O)Cc3ccc(N(C)C)cc3)on2)c(C)c1 (centres undefined) | u | n | x | x | x
CSc1sc(-c2n[nH]c(=S)n2C)c2c1C=CCC2 | n | n | n | n | 25µM
Cc1cc(C)c(NC(=O)CSc2nc(=O)n(Cc3ccco3)c3c2CCC3)c(C)c1 | n | x | n | x | n
Cc1c(C2=CCN(S(=O)(=O)c3ccc(CC(C)C)cc3)CC2)c2ccccc2n1CC(=O)N1CCCC1 | n | x | n | x | u
O=C(NCc1ccccc1)c1cc(C2COCCN2C(=O)c2ccc(Cl)cc2)on1 (centres undefined) | n | n | x | x | x
CCCC12CN3CC(CCC)(CN(C1)C3c1c[nH]c3ccccc13)C2=O (centres undefined) | u | x | n | x | n
COc1ccc(NC(=O)CN(C)C(=O)c2cccc(S(=O)(=O)N3CCN(Cc4ccccc4)CC3)c2)cc1 | u | n | n | n | n
c1ccc(-c2noc(-c3ccc4c(c3)OCO4)n2)cc1 | 14µM | n | n | n | x
CCOC(=O)c1c(CSc2ccccc2)oc2ccc(O)cc12 | n | n | n | n | n
N#C/C(=N\Nc1ccc(S(=O)(=O)N2CCCCCC2)cc1)C(N)=S | n | n | n | n | x
Cc1cc(C)cc(NC(=O)CSc2nc(=O)[nH]c3c2CCC3)c1 | n | x | n | x | n
C#CCOc1ccc(Br)cc1C(c1c(C)[nH][nH]c1=O)c1c(C)[nH][nH]c1=O | n | n | n | n | 44.7µM
O=C(CSc1nc2ccccc2c2nc3ccccc3n12)NCc1ccco1 | n | n | n | n | 8.9µM
c1coc(-c2nc3ccccc3nc2-c2ccco2)c1 | x | n | u | n | 3.5µM
O=S(=O)(Nc1ccc(S(=O)(=O)N2CCCCCC2)cc1)c1cccs1 | x | n | n | n | n
CC(=O)Nc1cc(C(=O)N2CCCC(C)C2)cc2ncn(CCc3ccccn3)c12 (centres undefined) | n | x | x | x | x
Cc1nn(S(=O)(=O)c2ccc(C(C)C)cc2)c(C)c1S(=O)(=O)N1CCCCC1 | n | x | n | x | n
COc1ccc(NC(=S)NC(NC(=O)CF)C(Cl)(Cl)Cl)cc1[N+](=O)[O-] (centres undefined) | n | n | n | n | 35µM
Cc1ccc(N2C(N)=C(C#N)C(c3cccnc3)C3=C2CCCC3=O)cc1 (centres undefined) | n | n | n | n | n
COCCN1CCn2c(nc3cc(NC(=O)c4ccc(OC)cc4)ccc32)C1 | n | n | n | n | 16µM
C/C(Cl)=C/CC1(CN2CCCC2=O)C(=O)NC(=O)NC1=O | n | n | 28µM | n | n
c1cncc(C(c2nnnn2C2CCCCC2)N2CCCCC2)c1 (centres undefined) | n | n | n | n | n
CC(C)CC(=O)NC(Nc1ccc([N+](=O)[O-])cc1)C(Cl)(Cl)Cl (centres undefined) | 32µM | n | n | n | n
COc1ccc(OCCn2c(=N)n(CCO)c3ccccc32)cc1 | n | n | n | n | n
Cc1ccn(CCC(=O)NCC2Cc3cc(Cl)cc(-c4ccc5[nH]ccc5c4)c3O2)n1 (centres undefined) | n | x | x | x | x

Screening data deposited in PubChem by National Center for Advancing Translational Sciences (NCATS).
